Records with an inconclusive call do not appear. Where a call stands in place of a potency, no number is given. Unmarked numbers belong to inactive results. Activity calls are given as the source filed them. Calls follow the shape of the dose curve; as a rule, active = well fitted curve in the direction sought with a large enough effect; inconclusive = small, poorly fitted or top-dose-only effect, or another doubt; inactive = no such curve, though single readings can be large; an effect the other way counts as inactive or inconclusive.
Key:
[1] = qHTS of pediatric cancer cell lines to identify multiple opportunities for drug repurposing: Confirmatory screen for TC32 cells (AID 1347118);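 also: cells exposed to compound for 48 h before the read; nearly all actives have a fitted effect of over 65% in size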; also: potency is read from the fitted curve at half-maximal effect
In short: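 Measured quantity: luminescence from CellTiter-Glo, reflecting metabolically active TC32 cells following 48 h of compound. Curves came straight from multi-point titrations, with 8 or 11 points in primary and 11 in confirmatory screening.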

[2] = qHTS of pediatric cancer cell lines to identify multiple opportunities for drug repurposing: Confirmatory screen for control Hh wild type fibroblast cells (AID 1347121); also: nearly all actives have a fitted effect of over 70% in size; also: potency is read from the fitted curve at half-maximal effect
In short: (§1)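 Cells (500-1,000/well) rested 5 h, then received compounds for 48 h; metabolically active cells were measured by CellTiter-Glo luminescence. Final concentrations spanned up to 46 µM (MIPE, 11-point) or 0.59 nM-46 µM (NPC, 8-point) in primary screens, 11-point in follow-ups.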

[3] = qHTS of pediatric cancer cell lines to identify multiple opportunities for drug repurposing: Confirmatory screen for U-2 OS cells (AID 1347122); also: nearly all actives have a fitted effect of over 65% in size; also: potency is read from the fitted curve at half-maximal effect
In short: as §1

[4] = qHTS of pediatric cancer cell lines to identify multiple opportunities for drug repurposing: Confirmatory screen for RD cells (AID 1347124);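 also: cells exposed to compound for 48 h before viability readout; nearly all actives have a fitted effect of over 65% in size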; also: potency is read from the fitted curve at half-maximal effect
In short: as §1

[5] = qHTS of pediatric cancer cell lines to identify multiple opportunities for drug repurposing: Confirmatory screen for Rh18 cells (AID 1347125); also: nearly all actives have a fitted effect of over 55% in size; also: potency is read from the fitted curve at half-maximal effect
In short: as §1

[6] = qHTS of pediatric cancer cell lines to identify multiple opportunities for drug repurposing: Confirmatory screen for Rh30 cells (AID 1347126); also: nearly all actives have a fitted effect of over 55% in size; also: potency is read from the fitted curve at half-maximal effect
In short: as §1

[7] = qHTS of pediatric cancer cell lines to identify multiple opportunities for drug repurposing: Confirmatory screen for OHS-50 cells (AID 1347128);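 also: compound exposure lasted 48 h at 37 degrees C; nearly all actives have a fitted effect of over 55% in size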; also: potency is read from the fitted curve at half-maximal effect
In short: as §1

[8] = qHTS of pediatric cancer cell lines to identify multiple opportunities for drug repurposing: Confirmatory screen for SK-N-SH cells (AID 1347129);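 also: cells exposed to compound for 48 h before viability read; nearly all actives have a fitted effect of over 60% in size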; also: potency is read from the fitted curve at half-maximal effect
In short: as §1

[9] = system: Zika virus NS2B-NS3 protease; assay: Primary screen GU AMC qHTS for Zika virus inhibitors (AID 1347154); also: nearly all actives have a fitted effect of over 70% in size; also: potency is read from the fitted curve at half-maximal effect
In short: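 Fluorogenic AMC-substrate cleavage by noncovalent NS2B-NS3 protease complex (25 nM, pH 8.0 Tris buffer with Tween 20) followed for 15 minutes at room temperature (~20% conversion). Percent inhibition from ex340/em450 signal change, fitted by 4-parameter Hill equation.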

[10] = system: Zika virus NS2B-NS3 protease (unlinked complex); assay: Primary screen GU Rhodamine qHTS for Zika virus inhibitors: Unlinked NS2B-NS3 protease assay (AID 1347159); also: nearly all actives have a fitted effect of over 60% in size
In short: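 Compounds, tested up to 114 microM, were incubated for 15 minutes with 25 nM unlinked NS2B-NS3 protease at pH 8.0. Cleavage of 1.5 microM Rhodamine110 substrate was then followed by fluorescence for 15 minutes.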

[11] = system: Zika virus NS2B-NS3 protease (linked construct); assay: Primary screen NINDS Rhodamine qHTS for Zika virus inhibitors (AID 1347160); also: nearly all actives have a fitted effect of over 55% in size
In short: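 Percent inhibition, normalized to uninhibited and enzyme-free controls, is fitted to a 4-parameter Hill equation. Fluorescence change comes from a 15-min cleavage of 1.5 microM bis-peptide Rhodamine110 substrate by 25 nM linked NS2B-NS3 at room temperature.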

[12] = qHTS of pediatric cancer cell lines to identify multiple opportunities for drug repurposing: Confirmatory screen for Rh41 cells (AID 1347123);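 also: 48 h compound exposure; nearly all actives have a fitted effect of over 60% in size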; also: potency is read from the fitted curve at half-maximal effect
In short: as §1

[13] = qHTS of pediatric cancer cell lines to identify multiple opportunities for drug repurposing: Confirmatory screen for MG 63 (6-TG R) cells (AID 1347119); also: nearly all actives have a fitted effect of over 55% in size; also: potency is read from the fitted curve at half-maximal effect
In short: as §1

[14] = qHTS of pediatric cancer cell lines to identify multiple opportunities for drug repurposing: Confirmatory screen for Saos-2 cells (AID 1347127); also: nearly all actives have a fitted effect of over 60% in size; also: potency is read from the fitted curve at half-maximal effect
In short: as §1

For `CCC(=O)N1CCN(c2ccc(-n3c(=O)ccc4cnc5ccc(-c6cnc7ccccc7c6)cc5c43)cc2C(F)(F)F)CC1`, the Potency [1] was 8.27 µM (active), the Potency [2] was “inactive” and the Potency [3] was “inactive”. The Potency [4] was “inactive”, the Potency [5] was “inactive” and the Potency [6] was “inactive”. The Potency [7] was “inactive”, the Potency [8] was “inactive” and the Potency [9] was “inactive”. For the same compound, the activity change, negative = inhibition [10] was -9.09% [at 19.1 µM] and the activity change, negative = inhibition [11] was -4.81% [at 10.7 µM].
With `Nc1[nH]nc2nnc(-c3c(-c4ccccc4)nn4ccccc34)cc12` the Potency [1] was 16.5 µM (active), the Potency [12] was “inactive” and the Potency [5] was 20.8 µM (active). For the same compound, the Potency [8] was “inactive”, the Potency [9] was “inactive” and the Potency [10] was “inactive”. For the same compound, the Potency [11] was “inactive”.
In the case of `COC(=O)[C@H](c1ccccc1Cl)N1CCc2sccc2C1`, the Potency [13] is reported as “inactive”, the Potency [2] is reported as “inactive” and the Potency [3] is reported as “inactive”. The Potency [12] was “inactive”, the Potency [4] was “inactive” and the Potency [5] was “inactive”. The Potency [6] was “inactive”, the Potency [14] was “inactive” and the Potency [7] was “inactive”. The Potency [8] was “inactive” and the Potency [9] was “inactive”.
In the case of `CC(C)CN(C[C@@H](O)[C@H](Cc1ccccc1)NC(=O)O[C@H]1CO[C@H]2OCC[C@H]21)S(=O)(=O)c1ccc(N)cc1`, the Potency [1] is reported as “inactive”, the Potency [13] is reported as “inactive” and the Potency [2] is reported as “inactive”. The Potency [3] was “inactive”, the Potency [6] was “inactive” and the Potency [14] was “inactive”. For the same compound, the Potency [7] was “inactive” and the Potency [9] was “inactive”.
With `CCNC(=O)c1noc(-c2cc(C(C)C)c(O)cc2O)c1-c1ccc(CN2CCOCC2)cc1` the Potency [13] was 0.147 µM (active), the Potency [3] was 0.117 µM (active) and the Potency [12] was 0.0465 µM (active). For the same compound, the Potency [4] was 0.0737 µM (active), the Potency [5] was 0.0928 µM (active) and the Potency [6] was 0.0737 µM (active). The Potency [14] was 0.131 µM (active), the Potency [7] was 0.147 µM (active) and the Potency [8] was 0.132 µM (active). The Potency [9] was “inactive”, the Potency [10] was “inactive” and the Potency [11] was “inactive”.
With `CC[C@]1(O)C[C@H]2CN(CCC3=c4ccccc4=N[C]3[C@@](C(=O)OC)(c3cc4c(cc3OC)N(C)[C@H]3[C@@](O)(C(N)=O)[C@H](O)[C@]5(CC)C=CCN6CC[C@]43[C@@H]65)C2)C1` the Potency [13] was 0.261 µM (active), the Potency [2] was “inactive” and the Potency [3] was 0.928 µM (active). For the same compound, the Potency [4] was 0.369 µM (active), the Potency [5] was “inactive” and the Potency [6] was “inactive”. The Potency [14] was 0.0465 µM (active), the Potency [8] was 1.18 µM (active) and the Potency [9] was “inactive”.
In the case of `CCC[C@H](Nc1nc(-c2ccc(NC(=O)NCC)c(OC)c2)ncc1C)c1cccnc1`, the Potency [2] is reported as “inactive”, the Potency [3] is reported as 0.233 µM (active) and the Potency [4] is reported as 0.147 µM (active). For the same compound, the Potency [5] was “inactive”, the Potency [14] was 0.208 µM (active) and the Potency [7] was 0.329 µM (active). The Potency [8] was “inactive” and the Potency [9] was “inactive”.
In the case of `O=C1NC(=O)C(c2cnc3ccccn23)=C1c1cn2c3c(cccc13)CN(C(=O)N1CCOCC1)CC2`, the Potency [2] is reported as “inactive”, the Potency [3] is reported as “inactive” and the Potency [12] is reported as 0.0185 µM (active). The Potency [4] was “inactive”, the Potency [5] was “inactive” and the Potency [6] was “inactive”. For the same compound, the Potency [14] was “inactive”, the Potency [7] was 10.4 µM (active) and the Potency [10] was “inactive”. The Potency [11] was “inactive”.
With `Cc1nn(Cc2ccccc2Cl)c(C)c1CN(C)CC(O)COc1ccc(Cl)cc1` (stereo not given) the Potency [2] was “inactive”, the Potency [3] was 18.5 µM (active) and the Potency [9] was “inactive”.
For `CCCCn1c(=O)n(Cc2ccccc2F)c(=O)c2[nH]c(Cc3ccc(NC(C)=O)cc3)nc21`, the Potency [13] was “inactive”, the Potency [2] was “inactive” and the Potency [5] was “inactive”. For the same compound, the Potency [14] was “inactive”, the Potency [7] was “inactive” and the Potency [8] was “inactive”. For the same compound, the Potency [9] was “inactive”, the Potency [10] was “inactive” and the Potency [11] was “inactive”.
In the case of `FC(F)(F)c1ccc(C=Cc2nc(COc3ccc(CCCCn4ccnn4)cc3)co2)cc1`, the Potency [13] is reported as 0.261 µM (active), the Potency [2] is reported as 0.369 µM (active) and the Potency [3] is reported as 0.261 µM (active). For the same compound, the Potency [4] was 1.85 µM (active), the Potency [5] was “inactive” and the Potency [7] was “inactive”. The Potency [8] was “inactive” and the Potency [9] was “inactive”.
For `CC(C)n1c(C=C[C@H](O)C[C@H](O)CC(=O)O)c(-c2ccc(F)cc2)c2ccccc21`, the Potency [13] was 3.29 µM (active), the Potency [3] was 3.69 µM (active) and the Potency [12] was 20.8 µM (active). For the same compound, the Potency [4] was 10.4 µM (active), the Potency [5] was 8.27 µM (active) and the Potency [14] was 1.04 µM (active). The Potency [7] was 10.4 µM (active) and the Potency [8] was 4.18 µM (active).
In the case of `CCC(C)SSc1ncc[nH]1` (stereo not given), the Potency [13] is reported as 20.8 µM (active), the Potency [2] is reported as “inactive” and the Potency [12] is reported as 9.27 µM (active). The Potency [8] was 16.6 µM (active) and the Potency [9] was “inactive”.
For `Cc1cc(CS(=O)(=O)c2ccccc2)cc(OCc2ccc(CN3CCC[C@H]3CO)cc2)c1`, the Potency [2] was “inactive”, the Potency [12] was 16.5 µM (active) and the Potency [4] was “inactive”. The Potency [6] was “inactive”, the Potency [14] was “inactive” and the Potency [9] was “inactive”.
In the case of `OCCn1cc(-c2ccc3c(c2)CCC3=NO)c(-c2ccncc2)n1`, the Potency [13] is reported as “inactive”, the Potency [2] is reported as “inactive” and the Potency [4] is reported as 8.51 µM (active). For the same compound, the Potency [5] was “inactive”, the Potency [7] was “inactive” and the Potency [8] was “inactive”. For the same compound, the Potency [9] was “inactive”.
For `CC[C@H](NC(=O)[C@H](C)NC)C(=O)N1C[C@@H](O)C[C@H]1Cc1c(-c2[nH]c3cc(F)ccc3c2C[C@H]2C[C@H](O)CN2C(=O)[C@H](CC)NC(=O)[C@H](C)NC)[nH]c2cc(F)ccc12`, the Potency [2] was “inactive”, the Potency [4] was “inactive” and the Potency [6] was “inactive”. The Potency [14] was 5.22 µM (active), the Potency [8] was “inactive” and the Potency [9] was 17.1 µM (active).
In the case of `C[C@@H]1O[C@@H](O[C@H]2CC[C@@]3(C)[C@H](CC[C@@H]4[C@H]3C[C@@H](O)[C@]3(C)[C@@H](C5=CC(=O)OC5)CC[C@]43O)C2)C[C@H](O)[C@@H]1O[C@H]1C[C@H](O)[C@H](O[C@H]2C[C@H](O)[C@@H](O)[C@@H](C)O2)[C@H](C)O1` (stereo in doubt), the Potency [13] is reported as 0.0759 µM (active), the Potency [12] is reported as 0.107 µM (active) and the Potency [6] is reported as 0.339 µM (active). The Potency [14] was 1.91 µM (active), the Potency [7] was “inactive” and the Potency [8] was 0.215 µM (active). The Potency [9] was “inactive”.

— PubChem BioAssay (NCATS)
